# How the values were obtained:
# Test in all cases: DAPPL (digital affinity profiling via proximity ligation, sequencing); 10 mM Tris-HCl pH 7.5, 50 mM NaCl, 1 mM DTT, 4% glycerol, room temperature, 30 min; GST-TFs on glutathione beads, 16-mer random dsDNA library, 0.1% formaldehyde crosslink after washing; high values mean tight binding
# FLI1 = target: T1, FLI1 (Homo sapiens, UniProt Q01543 1-452); details: protein: recombinant; tags: N-terminal GST; dsDNA, one strand shown
# T1 sequence: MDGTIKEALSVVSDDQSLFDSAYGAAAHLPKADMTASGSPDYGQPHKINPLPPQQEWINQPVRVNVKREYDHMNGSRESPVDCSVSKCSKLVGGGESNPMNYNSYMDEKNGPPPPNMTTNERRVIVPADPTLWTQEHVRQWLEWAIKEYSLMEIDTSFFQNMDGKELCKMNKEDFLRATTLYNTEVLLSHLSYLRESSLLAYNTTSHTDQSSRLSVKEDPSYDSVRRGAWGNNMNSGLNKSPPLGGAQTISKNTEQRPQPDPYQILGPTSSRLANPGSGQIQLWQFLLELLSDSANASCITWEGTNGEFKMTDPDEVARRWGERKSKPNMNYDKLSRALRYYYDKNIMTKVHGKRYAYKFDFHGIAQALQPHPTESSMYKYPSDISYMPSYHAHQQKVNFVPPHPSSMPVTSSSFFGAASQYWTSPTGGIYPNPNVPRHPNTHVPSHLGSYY
# In short: (§1)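 Human transcription factors fused to GST were expressed in yeast, captured on glutathione beads, given DNA barcodes and pooled with a GST-only negative control. Pools were incubated with 200 nmole of a 16-mer random double-stranded DNA library in Tris/NaCl/DTT/glycerol buffer at room temperature for 30 min. They were then washed, crosslinked with 0.1% formaldehyde, proximity-ligated (BsaI/T4 ligase, 1 h, 37 °C), PCR-amplified and sequenced on an Illumina NextSeq500. Binding signal is each 6-mer's read frequency for a factor divided by its frequency for the GST control.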
# ELK1 = target: T2, ELK1 (Homo sapiens, UniProt P19419 1-428); details: protein: recombinant; tags: N-terminal GST; dsDNA, one strand shown
# T2 sequence: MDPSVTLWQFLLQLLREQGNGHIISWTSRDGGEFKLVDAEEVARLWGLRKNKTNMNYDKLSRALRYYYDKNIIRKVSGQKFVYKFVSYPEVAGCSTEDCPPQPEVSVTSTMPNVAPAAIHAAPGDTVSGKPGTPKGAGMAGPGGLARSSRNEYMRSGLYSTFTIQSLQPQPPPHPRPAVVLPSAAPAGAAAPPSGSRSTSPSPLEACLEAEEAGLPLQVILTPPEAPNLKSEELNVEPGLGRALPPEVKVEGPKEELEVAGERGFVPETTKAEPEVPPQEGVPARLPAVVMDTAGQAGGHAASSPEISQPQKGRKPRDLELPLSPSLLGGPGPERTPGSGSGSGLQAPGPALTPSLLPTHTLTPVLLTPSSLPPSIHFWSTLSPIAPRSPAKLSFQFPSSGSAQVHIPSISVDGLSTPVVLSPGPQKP
# In short: as §1
# GABPA = target: T3, GABPA (Homo sapiens, UniProt Q06546 1-454); details: protein: recombinant; tags: N-terminal GST; dsDNA, one strand shown
# T3 sequence: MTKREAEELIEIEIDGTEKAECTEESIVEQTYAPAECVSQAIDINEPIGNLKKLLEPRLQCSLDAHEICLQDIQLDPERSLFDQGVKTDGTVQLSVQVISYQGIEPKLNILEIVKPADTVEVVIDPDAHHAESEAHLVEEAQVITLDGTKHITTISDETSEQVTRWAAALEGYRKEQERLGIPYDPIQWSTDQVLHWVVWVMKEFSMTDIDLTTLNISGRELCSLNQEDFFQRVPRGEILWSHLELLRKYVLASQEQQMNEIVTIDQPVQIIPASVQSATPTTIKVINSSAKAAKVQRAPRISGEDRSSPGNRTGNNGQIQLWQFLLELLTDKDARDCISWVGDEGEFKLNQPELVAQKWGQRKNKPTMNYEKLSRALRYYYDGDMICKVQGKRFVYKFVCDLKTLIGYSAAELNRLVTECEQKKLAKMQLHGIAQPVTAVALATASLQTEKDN
# In short: as §1
# ERG = target: T4, ERG (Homo sapiens, UniProt P11308 1-479); details: protein: recombinant; tags: N-terminal GST; dsDNA, one strand shown
# T4 sequence: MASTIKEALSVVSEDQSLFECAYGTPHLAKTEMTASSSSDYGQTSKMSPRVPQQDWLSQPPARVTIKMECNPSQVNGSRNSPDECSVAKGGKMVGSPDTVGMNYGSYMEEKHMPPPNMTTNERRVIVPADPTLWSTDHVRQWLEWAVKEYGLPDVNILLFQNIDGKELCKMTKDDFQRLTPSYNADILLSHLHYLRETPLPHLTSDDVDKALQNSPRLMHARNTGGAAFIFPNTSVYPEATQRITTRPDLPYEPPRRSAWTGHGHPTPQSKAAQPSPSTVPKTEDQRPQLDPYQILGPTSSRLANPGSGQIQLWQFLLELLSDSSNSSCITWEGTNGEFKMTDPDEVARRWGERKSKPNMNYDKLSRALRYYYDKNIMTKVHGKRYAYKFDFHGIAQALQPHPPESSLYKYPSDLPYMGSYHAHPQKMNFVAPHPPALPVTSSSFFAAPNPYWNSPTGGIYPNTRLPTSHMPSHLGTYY
# In short: as §1
# ELF1 = ELF1 (Homo sapiens, UniProt P32519 1-619); details: protein: recombinant; tags: N-terminal GST; dsDNA, one strand shown
# In short: as §1
# EHF = target: T5, EHF (Homo sapiens, UniProt Q9NZC4 1-300); details: protein: recombinant; tags: N-terminal GST; dsDNA, one strand shown
# T5 sequence: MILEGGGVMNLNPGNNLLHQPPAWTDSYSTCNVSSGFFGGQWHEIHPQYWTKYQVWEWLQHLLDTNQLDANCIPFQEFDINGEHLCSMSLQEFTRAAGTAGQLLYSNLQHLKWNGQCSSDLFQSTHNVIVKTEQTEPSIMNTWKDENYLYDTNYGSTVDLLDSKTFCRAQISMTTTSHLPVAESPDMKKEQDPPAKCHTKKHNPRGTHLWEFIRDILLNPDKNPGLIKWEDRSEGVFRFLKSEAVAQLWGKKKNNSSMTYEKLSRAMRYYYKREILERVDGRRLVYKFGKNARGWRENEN
# In short: as §1
# SPI1 = SPI1 (Homo sapiens, UniProt P17947 1-270); details: protein: recombinant; tags: N-terminal GST; dsDNA, one strand shown
# In short: as §1
# SPIB = SPIB (Homo sapiens, UniProt Q01892 1-262); details: protein: recombinant; tags: N-terminal GST; dsDNA, one strand shown
# In short: as §1
# ELK3 = target: T6, ELK3 (Homo sapiens, UniProt P41970 1-407); details: protein: recombinant; tags: N-terminal GST; dsDNA, one strand shown
# T6 sequence: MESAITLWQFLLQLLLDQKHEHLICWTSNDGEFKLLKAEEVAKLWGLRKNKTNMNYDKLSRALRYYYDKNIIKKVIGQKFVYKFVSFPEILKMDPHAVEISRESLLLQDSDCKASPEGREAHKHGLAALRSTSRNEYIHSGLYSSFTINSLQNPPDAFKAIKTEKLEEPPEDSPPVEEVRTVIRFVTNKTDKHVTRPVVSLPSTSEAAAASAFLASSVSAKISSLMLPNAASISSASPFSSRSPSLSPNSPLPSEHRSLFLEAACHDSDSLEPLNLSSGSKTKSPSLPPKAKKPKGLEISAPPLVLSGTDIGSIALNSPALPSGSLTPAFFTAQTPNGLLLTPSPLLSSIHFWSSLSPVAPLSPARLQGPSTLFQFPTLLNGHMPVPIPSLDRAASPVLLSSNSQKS
# In short: as §1
# FEV = target: T7, FEV (Homo sapiens, UniProt Q99581 1-238); details: protein: recombinant; tags: N-terminal GST; dsDNA, one strand shown
# T7 sequence: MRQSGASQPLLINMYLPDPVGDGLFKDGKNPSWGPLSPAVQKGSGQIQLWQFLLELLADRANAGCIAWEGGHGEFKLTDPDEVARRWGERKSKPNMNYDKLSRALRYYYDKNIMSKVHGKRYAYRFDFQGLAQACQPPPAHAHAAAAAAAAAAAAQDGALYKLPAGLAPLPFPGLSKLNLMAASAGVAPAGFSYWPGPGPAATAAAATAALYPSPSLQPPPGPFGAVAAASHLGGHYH
# In short: as §1
# ETV5 = ETV5 (Homo sapiens, UniProt P41161 1-510); details: protein: recombinant; tags: N-terminal GST; dsDNA, one strand shown
# In short: as §1
# HSF1 = HSF1 (Homo sapiens, UniProt Q00613 1-529); details: protein: recombinant; tags: N-terminal GST; chain copies: 3; dsDNA, one strand shown
# In short: as §1
# SPIC = target: T8, SPIC (Homo sapiens, UniProt Q8N5J4 1-248); details: protein: recombinant; tags: N-terminal GST; dsDNA, one strand shown
# T8 sequence: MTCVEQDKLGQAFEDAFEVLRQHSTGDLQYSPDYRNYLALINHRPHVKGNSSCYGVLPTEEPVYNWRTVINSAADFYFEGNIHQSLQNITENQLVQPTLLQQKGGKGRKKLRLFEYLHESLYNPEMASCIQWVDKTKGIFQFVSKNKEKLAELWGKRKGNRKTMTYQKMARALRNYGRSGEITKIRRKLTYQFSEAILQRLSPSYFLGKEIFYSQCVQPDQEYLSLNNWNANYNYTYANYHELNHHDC
# In short: as §1
# ELF4 = ELF4 (Homo sapiens, UniProt Q99607 1-663); details: protein: recombinant; tags: N-terminal GST; dsDNA, one strand shown
# In short: as §1
# ELK4 = target: T9, ELK4 (Homo sapiens, UniProt P28324-2 1-405); details: protein: recombinant; tags: N-terminal GST; dsDNA, one strand shown
# T9 sequence: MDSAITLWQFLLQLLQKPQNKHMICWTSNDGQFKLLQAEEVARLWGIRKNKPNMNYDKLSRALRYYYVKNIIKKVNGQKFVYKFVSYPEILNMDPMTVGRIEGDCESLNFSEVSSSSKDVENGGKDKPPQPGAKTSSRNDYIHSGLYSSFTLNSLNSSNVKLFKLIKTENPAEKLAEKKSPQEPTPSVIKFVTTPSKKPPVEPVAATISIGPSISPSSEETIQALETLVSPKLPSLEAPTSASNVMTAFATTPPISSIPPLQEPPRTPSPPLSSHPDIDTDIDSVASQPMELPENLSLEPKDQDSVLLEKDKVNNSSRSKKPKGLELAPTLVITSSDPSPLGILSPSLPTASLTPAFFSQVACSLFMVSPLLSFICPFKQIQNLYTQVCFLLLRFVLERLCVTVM
# In short: as §1
# ETV2 = target: T10, ETV2 (Homo sapiens, UniProt O00321 1-342); details: protein: recombinant; tags: N-terminal GST; dsDNA, one strand shown
# T10 sequence: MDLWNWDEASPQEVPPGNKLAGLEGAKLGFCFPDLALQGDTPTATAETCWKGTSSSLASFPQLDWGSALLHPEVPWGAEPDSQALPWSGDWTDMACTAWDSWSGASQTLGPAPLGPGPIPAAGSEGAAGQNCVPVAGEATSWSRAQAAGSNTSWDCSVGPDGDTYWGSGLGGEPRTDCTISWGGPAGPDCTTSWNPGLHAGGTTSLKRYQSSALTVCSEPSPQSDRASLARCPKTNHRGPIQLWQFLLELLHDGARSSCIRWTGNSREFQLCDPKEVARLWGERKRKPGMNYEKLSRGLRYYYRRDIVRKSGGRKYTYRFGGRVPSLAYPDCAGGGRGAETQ
# In short: as §1
# ELF3 = target: T11, ELF3 (Homo sapiens, UniProt P78545 1-371); details: protein: recombinant; tags: N-terminal GST; dsDNA, one strand shown
# T11 sequence: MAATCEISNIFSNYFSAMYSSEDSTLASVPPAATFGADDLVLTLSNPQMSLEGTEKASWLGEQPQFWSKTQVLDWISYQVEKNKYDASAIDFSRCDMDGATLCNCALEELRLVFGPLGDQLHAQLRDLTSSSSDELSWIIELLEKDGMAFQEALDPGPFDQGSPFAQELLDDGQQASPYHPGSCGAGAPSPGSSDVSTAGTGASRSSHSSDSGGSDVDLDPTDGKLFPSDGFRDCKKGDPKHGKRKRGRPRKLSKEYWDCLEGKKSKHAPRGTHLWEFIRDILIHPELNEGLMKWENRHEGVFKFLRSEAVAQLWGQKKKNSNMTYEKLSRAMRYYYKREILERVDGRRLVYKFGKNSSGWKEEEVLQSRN
# In short: as §1
# CRX = CRX (Homo sapiens, UniProt O43186 1-299); details: protein: recombinant; tags: N-terminal GST; dsDNA, one strand shown
# In short: as §1
# ETV1 = ETV1 (Homo sapiens, UniProt P50549 1-477); details: protein: recombinant; tags: N-terminal GST; dsDNA, one strand shown
# In short: as §1
# Sequence of HSF1 (Q00613 whole entry): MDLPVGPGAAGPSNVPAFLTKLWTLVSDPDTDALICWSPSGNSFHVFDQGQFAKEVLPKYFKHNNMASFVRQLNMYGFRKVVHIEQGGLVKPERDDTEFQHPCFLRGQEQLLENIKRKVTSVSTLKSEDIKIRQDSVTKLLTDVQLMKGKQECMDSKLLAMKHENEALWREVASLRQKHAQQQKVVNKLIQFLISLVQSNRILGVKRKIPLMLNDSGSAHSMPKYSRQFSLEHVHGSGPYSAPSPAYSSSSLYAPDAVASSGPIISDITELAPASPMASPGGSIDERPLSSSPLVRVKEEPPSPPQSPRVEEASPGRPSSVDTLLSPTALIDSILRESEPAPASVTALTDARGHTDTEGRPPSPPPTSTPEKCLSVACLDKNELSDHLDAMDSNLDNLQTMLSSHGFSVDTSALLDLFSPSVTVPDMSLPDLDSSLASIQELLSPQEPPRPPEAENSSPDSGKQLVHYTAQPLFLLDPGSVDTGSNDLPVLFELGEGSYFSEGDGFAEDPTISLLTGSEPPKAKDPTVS
# Sequence of ETV1 (P50549 whole entry): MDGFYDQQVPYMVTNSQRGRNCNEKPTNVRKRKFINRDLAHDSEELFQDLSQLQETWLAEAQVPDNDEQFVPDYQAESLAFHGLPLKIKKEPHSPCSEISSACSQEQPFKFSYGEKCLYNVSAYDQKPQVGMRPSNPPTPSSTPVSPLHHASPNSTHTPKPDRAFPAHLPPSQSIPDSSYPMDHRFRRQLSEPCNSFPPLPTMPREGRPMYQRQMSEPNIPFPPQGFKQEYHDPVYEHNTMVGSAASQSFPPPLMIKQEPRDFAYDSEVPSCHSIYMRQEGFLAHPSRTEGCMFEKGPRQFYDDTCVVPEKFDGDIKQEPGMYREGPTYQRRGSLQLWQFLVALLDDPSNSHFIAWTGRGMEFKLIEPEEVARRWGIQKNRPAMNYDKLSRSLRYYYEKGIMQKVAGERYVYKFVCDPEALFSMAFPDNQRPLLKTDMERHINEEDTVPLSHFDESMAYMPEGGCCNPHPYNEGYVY
# Sequence of ELF4 (Q99607 whole entry): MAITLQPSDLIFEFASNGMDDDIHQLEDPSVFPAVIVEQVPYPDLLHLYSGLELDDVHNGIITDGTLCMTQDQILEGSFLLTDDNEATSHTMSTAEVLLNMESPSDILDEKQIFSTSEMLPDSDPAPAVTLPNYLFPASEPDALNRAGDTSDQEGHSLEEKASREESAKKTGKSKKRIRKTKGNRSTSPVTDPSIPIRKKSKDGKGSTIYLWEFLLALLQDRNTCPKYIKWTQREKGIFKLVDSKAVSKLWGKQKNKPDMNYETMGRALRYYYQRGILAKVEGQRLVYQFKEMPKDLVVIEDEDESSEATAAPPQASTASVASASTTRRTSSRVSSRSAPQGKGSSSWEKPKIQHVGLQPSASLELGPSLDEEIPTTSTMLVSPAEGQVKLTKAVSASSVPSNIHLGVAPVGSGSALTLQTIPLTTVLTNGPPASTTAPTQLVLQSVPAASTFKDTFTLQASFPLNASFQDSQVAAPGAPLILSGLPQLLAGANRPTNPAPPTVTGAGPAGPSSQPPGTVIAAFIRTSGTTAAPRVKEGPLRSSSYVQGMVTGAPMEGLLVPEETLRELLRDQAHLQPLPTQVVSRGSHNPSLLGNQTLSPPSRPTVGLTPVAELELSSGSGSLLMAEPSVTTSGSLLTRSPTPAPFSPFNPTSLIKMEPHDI
# Sequence of ETV5 (P41161 whole entry): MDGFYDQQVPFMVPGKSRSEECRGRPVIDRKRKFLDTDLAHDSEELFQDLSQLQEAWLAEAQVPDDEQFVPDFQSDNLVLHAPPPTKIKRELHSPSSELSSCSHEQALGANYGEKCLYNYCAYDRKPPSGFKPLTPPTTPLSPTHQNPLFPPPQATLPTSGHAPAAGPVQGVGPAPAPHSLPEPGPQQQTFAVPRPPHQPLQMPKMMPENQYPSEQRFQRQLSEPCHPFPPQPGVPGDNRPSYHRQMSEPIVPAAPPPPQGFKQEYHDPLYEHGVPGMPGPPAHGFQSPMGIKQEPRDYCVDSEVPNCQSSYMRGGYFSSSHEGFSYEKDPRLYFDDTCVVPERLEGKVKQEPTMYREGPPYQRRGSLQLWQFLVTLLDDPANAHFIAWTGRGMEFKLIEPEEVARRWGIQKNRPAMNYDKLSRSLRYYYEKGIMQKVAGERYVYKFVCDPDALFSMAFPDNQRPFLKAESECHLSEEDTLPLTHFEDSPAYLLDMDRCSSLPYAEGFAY
# Sequence of ELF1 (P32519 whole entry): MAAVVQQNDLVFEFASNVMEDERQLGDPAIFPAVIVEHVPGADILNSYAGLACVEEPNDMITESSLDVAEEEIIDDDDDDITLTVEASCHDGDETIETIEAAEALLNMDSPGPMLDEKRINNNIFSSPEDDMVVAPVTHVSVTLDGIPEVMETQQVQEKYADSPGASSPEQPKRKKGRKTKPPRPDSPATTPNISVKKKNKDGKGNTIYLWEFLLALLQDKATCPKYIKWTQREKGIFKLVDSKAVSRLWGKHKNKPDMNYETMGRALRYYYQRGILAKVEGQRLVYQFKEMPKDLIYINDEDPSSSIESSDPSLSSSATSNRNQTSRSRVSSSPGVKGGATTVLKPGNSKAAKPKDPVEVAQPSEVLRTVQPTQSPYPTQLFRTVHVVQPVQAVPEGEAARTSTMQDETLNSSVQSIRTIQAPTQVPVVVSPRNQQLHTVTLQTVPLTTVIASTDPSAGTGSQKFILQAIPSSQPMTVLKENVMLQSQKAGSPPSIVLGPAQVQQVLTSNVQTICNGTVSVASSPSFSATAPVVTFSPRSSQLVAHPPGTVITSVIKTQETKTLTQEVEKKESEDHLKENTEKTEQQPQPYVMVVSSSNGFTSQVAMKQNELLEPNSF
# Sequence of SPIB (Q01892 whole entry): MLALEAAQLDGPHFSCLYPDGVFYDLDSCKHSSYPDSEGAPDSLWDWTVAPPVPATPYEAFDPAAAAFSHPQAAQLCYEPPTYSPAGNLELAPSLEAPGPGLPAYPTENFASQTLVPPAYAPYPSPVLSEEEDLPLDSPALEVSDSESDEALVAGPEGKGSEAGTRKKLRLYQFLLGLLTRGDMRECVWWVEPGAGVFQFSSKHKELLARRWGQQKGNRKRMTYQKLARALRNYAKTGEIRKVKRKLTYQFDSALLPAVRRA
# Sequence of CRX (O43186 whole entry): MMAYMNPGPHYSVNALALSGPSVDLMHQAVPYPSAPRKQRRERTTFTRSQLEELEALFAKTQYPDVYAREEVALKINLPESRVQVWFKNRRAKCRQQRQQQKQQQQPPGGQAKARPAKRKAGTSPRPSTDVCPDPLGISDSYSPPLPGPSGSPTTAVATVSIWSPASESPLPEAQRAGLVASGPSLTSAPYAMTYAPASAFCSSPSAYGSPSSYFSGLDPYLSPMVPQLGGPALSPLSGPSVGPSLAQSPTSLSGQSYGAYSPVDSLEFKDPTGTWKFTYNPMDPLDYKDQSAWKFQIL
sequence,measurement,setting,value
TATGGC,binding signal,FLI1,"1.19 fold enrichment (6-mer frequency, TF over GST control)"
same,binding signal,ELK1,"1.29 fold enrichment (6-mer frequency, TF over GST control)"
same,binding signal,GABPA,"1.26 fold enrichment (6-mer frequency, TF over GST control)"
same,binding signal,ERG,"1.27 fold enrichment (6-mer frequency, TF over GST control)"
same,binding signal,ELF1,"1.24 fold enrichment (6-mer frequency, TF over GST control)"
same,binding signal,EHF,"1.1 fold enrichment (6-mer frequency, TF over GST control)"
same,binding signal,SPI1,"1.12 fold enrichment (6-mer frequency, TF over GST control)"
same,binding signal,SPIB,"1.18 fold enrichment (6-mer frequency, TF over GST control)"
same,binding signal,ELK3,"1.16 fold enrichment (6-mer frequency, TF over GST control)"
same,binding signal,FEV,"1.36 fold enrichment (6-mer frequency, TF over GST control)"
same,binding signal,ETV5,"1.33 fold enrichment (6-mer frequency, TF over GST control)"
same,binding signal,HSF1,"1.2 fold enrichment (6-mer frequency, TF over GST control)"
same,binding signal,SPIC,"1.17 fold enrichment (6-mer frequency, TF over GST control)"
same,binding signal,ELF4,"1.2 fold enrichment (6-mer frequency, TF over GST control)"
same,binding signal,ELK4,"1.2 fold enrichment (6-mer frequency, TF over GST control)"
same,binding signal,ETV2,"1.41 fold enrichment (6-mer frequency, TF over GST control)"
same,binding signal,ELF3,"1.29 fold enrichment (6-mer frequency, TF over GST control)"
same,binding signal,CRX,"1.34 fold enrichment (6-mer frequency, TF over GST control)"
same,binding signal,ETV1,"1.25 fold enrichment (6-mer frequency, TF over GST control)"
